# Measurements from PubChem BioAssay AID651845 (Broad Institute, 2012).
# Potency and affinity values are given separately. Inconclusive results are not listed. Entries that show only a call come without a potency. The source made the active and inactive calls.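 Rule for the calls: active = every replicate test called active, with signal dropping and a potency found within twice the top tested dose; inconclusive = replicate test calls disagree with each other; inactive = all replicate tests inactive, including signal rising.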
# Experiment: growth inhibition of intracellular T. cruzi, dose response, cell-based, plate reader, dry powder samples (AID 651845)
row,Compound,outcome
1,CNC[C@@H]1Oc2c(NC(=O)c3ccncc3)cccc2C(=O)N(C(C)C)C[C@H]1C,inactive
2,CC(C)N1C[C@H](C)[C@@H](CN(C)C(=O)OC(C)(C)C)Oc2c(C(=O)O)cccc2C1=O,inactive
